Screens: PubChem, Sanford-Burnham Center for Chemical Genomics
CYP2C19 inhib: inhibitors of human CYP2C19; P33261; CYP2C19 Supersomes, luciferin-H EGE luminescence, 30 min; inhibition, % at 5 µM; 96,000 compounds, 21% hits;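 active means CYP2C19 inhibition above a set limit at 5 µM in the primary screen, cut at about 50% in these data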
Target sequence (P33261 whole entry, looked up): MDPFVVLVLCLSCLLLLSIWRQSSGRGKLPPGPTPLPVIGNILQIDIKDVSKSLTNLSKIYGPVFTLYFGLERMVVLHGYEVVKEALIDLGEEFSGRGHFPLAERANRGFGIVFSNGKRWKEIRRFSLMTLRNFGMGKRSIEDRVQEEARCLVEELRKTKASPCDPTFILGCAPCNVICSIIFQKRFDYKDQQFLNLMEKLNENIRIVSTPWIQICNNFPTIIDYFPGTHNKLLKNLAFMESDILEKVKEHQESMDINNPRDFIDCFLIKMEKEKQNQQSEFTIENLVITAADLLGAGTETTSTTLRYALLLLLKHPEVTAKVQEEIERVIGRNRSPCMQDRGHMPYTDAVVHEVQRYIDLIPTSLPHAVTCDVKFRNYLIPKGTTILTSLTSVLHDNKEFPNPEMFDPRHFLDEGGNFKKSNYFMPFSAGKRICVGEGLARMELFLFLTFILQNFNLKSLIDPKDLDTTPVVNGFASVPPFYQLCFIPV
CYP2C19 activ: cytochrome P450 2C19 (human) activation; 96,000 tested, under 10 active; AID 1025; P33261; activation factor at 5 µM; recombinant CYP2C19, luciferin-H EGE luminescence; stronger effect = higher value; 0 = fully inhibited enzyme, 1 = untreated enzyme;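 active means activation factor of at least 2 at 5 µM in the primary screen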
PLAP act: activates human placental alkaline phosphatase | activation fold at 20 µM | purified PLAP enzyme, luminescent substrate read-out; stronger effect = higher value | AID 696 | P05187 | 96,000 compounds, 1.2% hits; in the data active means activation fold above about 2
CYP2C9 inhib: blocks human cytochrome P450 2C9; P11712; CYP2C9 Supersomes, luciferin-H conversion, luminescence; inhibition, % at 5 µM; 96,000 compounds, 20% hits; AID 777;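 active means blocking of liver enzyme CYP2C9 beyond about 50% at 5 µM, limit read from the data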
CYP2C9 act: CYP2C9 (human) activation. recombinant CYP2C9, luciferin-H conversion, luminescence; stronger effect = higher value; factor 1 = untreated enzyme, 0 = blocked. P11712. activation factor at 5 µM. 96,000 compounds, 1.4% hits;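 active means activation factor of 2 or more for CYP2C9 at a 5 µM dose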
Numbers stand for hits; – = inactive. Sampled rows, rich in hits. Any-hit rate of the full collection: about 31%.

SMILES	CYP2C19 inhib	CYP2C19 activ	PLAP act	CYP2C9 inhib	CYP2C9 act
COc1ccc2nc(NC(=O)CSc3nc(C)cc(C)n3)sc2c1	90	–	–	84	–
CCOC(=O)C1=C(C)NC2=C(C(=O)CCC2)C1c1cn(Cc2ccc(Cl)cc2Cl)nc1-c1ccccc1 (configuration not stated)	51	–	–	83	–
CC(C)(C)C(=O)NC(Nc1cccc2cccnc12)C(Cl)(Cl)Cl (configuration not stated)	53.7	–	–	54.1	–
O=C(c1ccco1)N1CCN(C(=O)c2cnn3c(C(F)(F)F)cc(-c4cccs4)nc23)CC1	–	–	–	–	–
CCOc1ccc(NC(=O)C2CC=CCC2C(=O)O)cc1 (configuration not stated)	–	–	–	–	–
COc1cc(OC)c(-c2nn3c(-c4ccco4)nnc3s2)cc1OC	–	–	–	73	–
Cc1nc(SCC(=O)NCCc2ccccc2)nc(C)c1C	80.3	–	–	–	–
O=C(CSc1nnc(-c2ccco2)n1Cc1ccccc1)OC1CCCCC1	–	–	–	–	–
COC(=O)CSc1nnc(-c2ccc(S(=O)(=O)NCc3ccccc3Cl)cc2)o1	–	–	–	–	–
COC(=O)c1ccc(CNC(=O)CSc2nnc(COc3ccccc3)n2C)o1	–	–	–	–	–
Cn1c(SCC(=O)N2CCN(c3ccccc3)CC2)nnc1-c1ccccc1	–	–	–	–	–
CCOC(=O)CSc1nc(-c2ccc(OC)cc2)ns1	–	–	–	–	–
CC(=O)Nc1ccc(C(=O)CSc2nnnn2C(C)C)cc1	–	–	–	–	–
Cc1nc(NC(=O)CSc2ccccc2N)sc1C	–	–	–	76	–
CCOc1ccc2[nH]c(=O)c(CN(CCOC)C(=O)N3CCOCC3)cc2c1	–	–	–	–	–
COc1ccc(N(CC(=O)Nc2cccc(SC)c2)S(C)(=O)=O)cc1Cl	59.0	–	–	–	–
Cn1nnnc1SCSc1nnnn1C	–	–	–	–	–
O=C(CC(NS(=O)(=O)c1ccc(Cl)cc1)c1ccco1)NCc1ccco1 (configuration not stated)	61	–	–	–	–
C=C1c2cc(C)ccc2NC(=O)N1c1ccc(C)cc1	56	–	–	–	–
COc1ccc(CNC(=O)C(C#N)c2nc3ccccc3nc2N2CCCC2)cc1 (configuration not stated)	–	–	–	–	–
CCC(Nc1nc(-c2ccccc2)nc2ccccc12)C(=O)O (configuration not stated)	–	–	–	–	–
Cc1ccc(NC(=O)CCC(=O)c2cccs2)cc1	82.3	–	–	–	–
N#Cc1cn(CC(=O)N2CCCC2)c2ccccc12	–	–	–	–	–
O=C(COC(=O)c1ccc(S(=O)(=O)N2CCOCC2)cc1)Nc1nc(-c2ccccc2)cs1	–	–	–	–	–
COc1ccc(S(=O)(=O)NC(CC(=O)NCc2ccco2)C(C)C)cc1 (configuration not stated)	61	–	–	–	–
SMILES	CYP2C19 inhib	CYP2C19 activ	PLAP act	CYP2C9 inhib	CYP2C9 act
Cc1nnc(SCC(=O)Nc2ccc(S(=O)(=O)N3CCCC3)cc2)n1N	–	–	–	–	–
Cc1ccc(N(CC(=O)Nc2ccc(F)c(Cl)c2)S(=O)(=O)c2c(C)noc2C)cc1	–	–	–	–	–
CCN(CCCNC(=O)c1[nH]c(C)c(C(C)=O)c1C)c1cccc(C)c1	53	–	–	–	–
COc1ccc(CN(C)C2CCCCC2)cc1	64	–	–	–	–
O=C(CSc1nc2cc(Cl)ccc2s1)N1CCCc2ccccc21	–	–	–	62	–
Cc1ccc(S(=O)(=O)N(Cc2ccc(F)cc2)Cc2ccco2)cc1	–	–	–	–	–
CCCOc1ccc(N2CC(C(=O)Nc3ncccc3C)CC2=O)cc1 (configuration not stated)	–	–	–	69	–
Cc1ccc(OCC(=O)Nc2nnn(C)n2)c(C)c1	–	–	–	–	–
CCN(CC)S(=O)(=O)c1ccc2c(c1)nc(SCn1nnc3ccccc3c1=O)n2CC	–	–	–	68	–
O/N=C(/CCc1ccccc1)C1(O)CCCCC1	81	–	–	59	–
COc1ccc(C)cc1-n1nnnc1SCc1cc(=O)n2cc(C)ccc2n1	61	–	–	–	–
CCCOc1ccc(C2c3c(oc4ccccc4c3=O)C(=O)N2CCCN2CCOCC2)cc1 (configuration not stated)	54	–	–	78	–
CC(C)CNC(=O)COc1ccc2c3c(c(=O)oc2c1)CCC3	–	–	–	76.4	–
Cn1c(=O)n(CCCOc2ccc(Br)cc2)c2ccccc21	70	–	–	–	–
Cc1n[nH]c(=S)n1/N=C/c1ccc(OCc2ccc(Cl)cc2)cc1	–	–	–	–	–
Cc1ccc(S(=O)(=O)N[C@@H](CC(C)C)C(=O)NCc2ccco2)cc1	–	–	–	–	–
Cc1cc(C)n(-c2nc3ccccc3c(=O)n2OCC(=O)Nc2c(C)cccc2C)n1	–	–	–	51.6	–
CCOC(=O)c1c(C)c(-c2ccccc2)n(CC(=O)NCCC(C)C)c1C	–	–	–	–	–
Cc1ccccc1CSc1nnc(-c2cccs2)n1Cc1ccco1	62.2	–	–	–	–
Cc1ccc(C2=NN(C(=S)Nc3ccccc3)C(c3ccco3)C2)cc1 (configuration not stated)	–	–	–	52.2	–
O=C(O)c1ccc2c(c1)C(=O)N(Cc1ccccc1)C2=O	–	–	–	–	–
CNC(=O)CSc1nc2nc(C)cc(C)n2n1	–	–	–	–	–
Cn1c(=O)n(CC(N)=O)c2ccccc21	–	–	–	–	–
COc1ccc(C2NC(=O)NC(c3ccccc3)=C2c2nc3ccccc3s2)cc1 (configuration not stated)	–	–	–	–	–
O=C(CCS(=O)(=O)Cc1ccc(Cl)cc1)NCCCN1CCOCC1	–	–	–	–	–
SMILES	CYP2C19 inhib	CYP2C19 activ	PLAP act	CYP2C9 inhib	CYP2C9 act
CC(C)CCOC(=O)C1[C@H]2C(=O)N(Cc3cccs3)C[C@]23C=C[C@H]1O3 (some centres not stated)	–	–	–	–	–
CCOC(=O)c1cnc(-c2ccccc2)nc1Oc1ccccc1	–	–	–	–	–
COc1ccc(-n2c(/C=C(\C)O)nc(=O)c3c(C)cc(C)nc32)cc1	–	–	–	–	–
CCc1nc2c(n1O)CCc1nonc1-2	–	–	–	–	–
O=C(CSc1ncn(-c2ccccc2)n1)N1CCN(c2ccccc2)CC1	63.6	–	–	58.6	–
CCOC(=O)Nc1nc(-c2ccccc2)c(C(=O)c2ccc(Cl)cc2)s1	73	–	–	64	–
O=C1C(=O)N(CCOCCO)C(c2ccccn2)/C1=C(\O)c1ccccc1 (configuration not stated)	–	–	–	–	–
O=C(CCNc1ccc(Cl)c(C(F)(F)F)c1)c1ccco1	75.5	–	–	–	–
Cc1ccc(-c2nnc(CSc3nncn3N)o2)cc1	–	–	–	–	–
Cc1ccc(C2=[N+]([O-])C3(CCCCC/C3=N\NC(N)=S)N(O)C2(C)C)o1 (configuration not stated)	–	–	–	74.4	–
